The source of these data is PubChem BioAssay AID624168 (Sanford-Burnham Center for Chemical Genomics, 2012).

SMILES strings stand for the structures. The whole screen tested about 360,000 compounds, of which about 800 (0.22%) were called active.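 How the source made its calls: active means activation of at least 8% versus controls, or a plate z-score of at least 8; inactive means the rest.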 Only a selection was taken, and actives are over-represented in it overall.

The experiment is described as follows: compounds raising alpha-dystroglycan glycosylation – uHTS, Pro5-aDG cells, AlphaScreen, primary screen (AID 624168).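 Further: Pro5 are CHO cells carrying HIG-tagged alpha-DG that lacks glycosylation.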 As to conditions: alpha-DG glycosylation AlphaScreen (IIH6), at 10 µM, hits give high values, 0% Pro5, 100% B10-LARGE cell signal.
For the compound `COC(=O)c1ccc(C(=O)NC2CC(C)(C)Cc3c2cnn3-c2ccc(F)cc2)nc1` (configuration not stated), the activation was 0% (inactive).

For the compound `O=C(Nc1cc(S(=O)(=O)Nc2ccc(Cl)cc2)ccc1O)c1ccc(F)cc1F`, the activation was 0.4% (inactive). Turning to `OCC1OC(n2cnc3c(N4CCCC4)ncnc32)C(O)C1O` (configuration not stated), the activation is -0.1% (inactive).

For the compound `CS(=O)(=O)N(CC(=O)N1CCCCCC1)c1cccc(Cl)c1Cl`, the activation is -0.1% (inactive). With `Fc1ccc(OCc2nn3c(Cn4nnc5ccccc54)nnc3s2)cc1`, the activation was 0.5% (inactive). On to `CN1OC(COC(=O)c2ccc(Cl)cc2)CC1c1ccccc1` (configuration not stated), for which the activation is 0.1% (inactive).

With `NC(=O)COC(=O)c1cc(S(=O)(=O)N2CCN(c3ccccc3)CC2)ccc1Cl`, the activation was -1.4% (inactive).

For `CC1CCCN(S(=O)(=O)c2ccc(N(C(=O)c3cnccn3)C(C(=O)NC3CCCCC3)c3cccs3)cc2)C1` (configuration not stated), the activation is -0.1% (inactive). Turning to `Cc1c(C(=O)N2CCCC2)c(S(=O)(=O)NCC(C)c2ccccc2)c(C)n1C` (configuration not stated), the activation is -0.1% (inactive).

As to `CC(NC(=O)COC(=O)Cn1cc(C(F)(F)F)ccc1=O)c1ccccc1` (configuration not stated), the activation was -0.1% (inactive). Then `CCOc1ccc(OCC(=O)Nc2c3c(nn2C(C)(C)C)CS(=O)(=O)C3)cc1`, with 7.3% (active).

`O=C1CC(c2cccc(Br)c2)C2=C(CCCC2=O)N1` (configuration not stated): the activation was 0% (inactive). Turning to `Cc1ccccc1S(=O)(=O)Cc1ccc(C(=O)NCCN2CCCCC2C)o1` (configuration not stated), the activation is -0.3% (inactive). With `O=C(Cn1c(=O)sc2ccccc21)Nc1ccc2c(c1)OCCO2`, the activation was 0.4% (inactive). `Nc1cccnc1Sc1ccccc1`: the activation was 0% (inactive). Then `CCCS(=O)(=O)N1CCC(CCOc2ccccc2)(C(=O)OCC)CC1`, with -0.1% (inactive).

In the case of `O=C(NC(c1ccc(-c2ccccc2)cc1)c1cnccn1)C1CCN(CCOc2ccc(Cl)cc2Cl)CC1` (configuration not stated), the activation is 7.1% (active). For `Cc1ccccc1NCC(=O)N/N=C\c1ccc([N+](=O)[O-])s1`, the activation is 9.3% (active). `CCN(CC(=O)NCc1ccc(Cl)cc1)C(=O)CSc1ccccc1`: the activation is 0% (inactive).

Regarding `Cc1cc(=O)oc(C)c1C(=O)NC1CC(C)(C)NC(C)(C)C1`, the activation was -0.1% (inactive). Regarding `CCc1cccc(C)c1NC(=O)COC(=O)CC1CCCC1`, the activation is 0.2% (inactive). `CC(C)OC(=O)CN1C(=O)C(=O)c2ccccc21`: the activation is 14.6% (active). For `CCOC(=O)C1(CCOC)CCN(Cc2cc3ccccc3s2)CC1`, the activation is 2% (active). Then `COCCCNC(=S)N(CCN(C)C)Cc1cc2cc3c(cc2[nH]c1=O)OCCO3`, with -0.2% (inactive). For the compound `OC(CN=c1sc2ccccc2n1CC(O)COc1ccccc1)COc1ccccc1` (configuration not stated), the activation was 0.6% (inactive). For `Cc1cc(C)c(C#N)c(SCC(=O)NN2CC(=O)N(c3ccccc3F)CC2=O)n1`, the activation was -0.2% (inactive). As to `Clc1ccc(-c2cc(-c3ccccn3)on2)c(Cl)c1`, the activation was 0.1% (inactive).
